High-throughput results: PubChem BioAssay, several laboratories
Mcl1 Noxa PPI: Mcl-1/Noxa interaction inhibition | 1.5% of 220,000 active | Q07820 | inhibition, % at 21.7 µM | TR-FRET Mcl-1/Noxa peptide binding, 2 h;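 active = compounds that cut the protein-peptide binding signal by more than 50% relative to plate controls in a single-dose test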;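 note: His-tagged Mcl-1 with rhodamine Noxa BH3 peptide and terbium anti-His antibody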
Target sequence (Q07820 whole entry, looked up): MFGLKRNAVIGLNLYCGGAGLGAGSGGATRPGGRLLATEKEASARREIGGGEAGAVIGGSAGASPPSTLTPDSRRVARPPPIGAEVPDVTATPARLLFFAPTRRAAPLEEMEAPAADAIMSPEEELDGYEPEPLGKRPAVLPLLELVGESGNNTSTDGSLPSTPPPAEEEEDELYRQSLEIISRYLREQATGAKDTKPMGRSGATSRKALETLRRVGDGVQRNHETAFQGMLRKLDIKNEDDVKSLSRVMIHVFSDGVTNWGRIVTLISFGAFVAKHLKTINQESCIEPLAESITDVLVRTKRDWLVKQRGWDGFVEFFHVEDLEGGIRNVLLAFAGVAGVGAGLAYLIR
14-3-3 Bad PPI: disrupts binding of bovine 14-3-3 zeta to phospho-Bad peptide | P63103 | TR-FRET 14-3-3zeta/Dy647-pBad peptide displacement, 1 h | inhibition, % at 21.7 µM | 0.71% of 220,000 active | AID 781;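 active = inhibition above about 70%, limit read from the data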
Target sequence (P63103 whole entry, looked up): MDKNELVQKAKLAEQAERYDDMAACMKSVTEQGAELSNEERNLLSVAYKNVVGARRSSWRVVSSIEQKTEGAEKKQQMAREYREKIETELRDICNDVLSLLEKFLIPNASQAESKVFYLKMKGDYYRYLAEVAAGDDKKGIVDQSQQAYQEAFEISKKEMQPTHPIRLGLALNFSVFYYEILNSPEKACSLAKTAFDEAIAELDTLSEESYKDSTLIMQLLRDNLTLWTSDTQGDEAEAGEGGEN
Arbovirus inh: antivirals against arbovirus infection. arbovirus infection cell-based antiviral screen. inhibition, % at 10 µM. 0.37% of 200,000 active. AID 1251; in the data active = inhibition above about 30%
Mcl-1 Bim block: disrupts Bim peptide binding to human Mcl-1 | AID 1009 | Q07820 | 0.1% of 190,000 active | Bead-based flow cytometry, Bim peptide-Mcl-1 binding | inhibition, % at 10 µM; in the data active = inhibition above about 40%
Mcl1 Bid PPI: disrupts binding of human Mcl-1 to Bid peptide; AID 1021; Q07820; TR-FRET Mcl-1/Bid-Dy647 peptide binding, 1536-well; 0.97% of 220,000 active; inhibition, % at 21.7 µM;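 active = compounds that cut the binding signal by more than half at the single screening dose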;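 note: His-tagged Mcl-1 with europium anti-His antibody binding Bid BH3 peptide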
Large screens that a line does not name were inactive; [ ] = dose if it differs, or a comment. Rows were chosen to be rich in hits. Some 3% of all compounds tested hit in one or more screens of this group.

Clc1ccc(N/N=C/c2ccncc2)cc1Cl	Mcl1 Noxa PPI 51
C/C=C\C=C/C(=O)Nc1cccc(C2=NOC3(C2)C[C@H](C(N)=O)N(C(=O)Cc2ccc([N+](=O)[O-])cc2)C3)c1 (some centres undefined)	Mcl1 Noxa PPI 65.0 (no result: Arbovirus inh, Mcl-1 Bim block)
COc1ccccc1CNC(=O)Cc1ccc(Br)cc1	none
O=C(C1=C(O)C(=O)N(Cc2ccco2)C1c1ccccc1)c1cccs1 (centres undefined)	none
CC1CCN(CC(=O)NCCc2ccc(F)cc2)CC1	none
O=C(Nc1c(-c2ccccc2)nc2ccccn12)c1cccs1	Arbovirus inh 39.3
COc1ccc2ccccc2c1/C=N/N1C(=O)CSC1=S	Arbovirus inh 32
CC1CCCN(C(=O)CSc2nnc(-c3ccc(S(=O)(=O)N4CCOCC4)cc3)n2C)C1 (centres undefined)	14-3-3 Bad PPI 84.6[fluorescence artefact?]
CCn1c(=O)c(C(=O)NCCNCCO)c(O)c2ccccc21	Mcl1 Bid PPI 51.9 (no result: 14-3-3 Bad PPI)
CN(C)c1cc(-c2ccc(Cl)cc2Cl)oc(=O)c1Cl	none (no result: Arbovirus inh, Mcl-1 Bim block)
COc1ccc(-c2[nH]ncc2CN2CCCC(C(=O)c3ccc(OC)cc3OC)C2)cc1 (centres undefined)	none
C#CCNC(=O)C1=C[C@H](c2cn(C(C)=O)c3ccccc23)C[C@H](OCc2ccc(CO)cc2)O1	Arbovirus inh 31
CCN(CC)C(=O)CSc1nnc(-c2cccnc2)n1CCc1ccccc1	Mcl1 Noxa PPI 61
O=c1ccc(Oc2nc(N3CCCCC3)nc(N3CCCCC3)n2)n[nH]1	14-3-3 Bad PPI 74.0
Cc1ccc(S(=O)(=O)N2CCN(Cc3ccccn3)CC2)cc1	none
CCOC(=O)c1c(C)[nH]c(C(=O)COC(=O)/C=C/c2ccc3c(c2)OCO3)c1C	Mcl1 Bid PPI 55.8
CCN(CC(=O)Nc1ccc(NC(C)=O)cc1)c1ccc(C(F)(F)F)cn1	none
O=C(COc1ccc([N+](=O)[O-])cc1)Nc1nnc(-c2cccnc2)s1	Mcl1 Noxa PPI 68.8 (no result: Arbovirus inh, Mcl-1 Bim block)
O=C(O)c1ccc(N/N=C/c2ccc(-c3ccc(Cl)cc3Cl)o2)cc1	Mcl1 Noxa PPI 108.2 (no result: Arbovirus inh, Mcl-1 Bim block)
CCOC(=O)CSc1ccc(-c2nc3cc(C)c(C)cc3[nH]2)cn1	none
O=C(Nc1ccc(-c2nc3ccc(NC(=O)c4cccs4)cc3[nH]2)cc1)c1cccs1	Mcl1 Noxa PPI 64.9, 14-3-3 Bad PPI 81.8[fluorescence artefact?], Mcl1 Bid PPI 84.0
O=C(NCc1cccs1)C1CCCN1C(=O)Nc1ccc(F)cc1 (centres undefined)	none (no result: Arbovirus inh, Mcl-1 Bim block)
Cc1c(C(=O)NC(Cc2ccccc2)c2nc3ccccc3[nH]2)cccc1[N+](=O)[O-] (centres undefined)	Arbovirus inh 33.1
CN(Cc1cn[nH]c1-c1ccc(-c2ccccc2)cc1)CC1CCOCC1	none (no result: Arbovirus inh, Mcl-1 Bim block)
O=C(CCCN1C(=O)/C(=C/c2cccc(Br)c2)SC1=S)Nc1cccnc1	none
O=C(OC(C(=O)NCc1ccco1)C(OC(=O)c1ccccc1)C(=O)NCc1ccco1)c1ccccc1 (centres undefined)	none
CCOC(=O)c1ccc(CC2S/C(=C(\C#N)C(C)=O)NC2=O)cc1 (centres undefined)	none
O=C(COc1ccc([N+](=O)[O-])cc1)NCc1cccnc1	none
Cn1nc(Cc2n[nH]c(=S)n2C)c2ccccc2c1=O	none (no result: Arbovirus inh, Mcl-1 Bim block)
O=C(Cc1ccc(F)cc1)Nc1nnc(SCC(=O)NC2CCCC2)s1	Mcl1 Bid PPI 71.7
CCOc1cc(S(=O)(=O)Nc2ccccc2CC)ccc1Cl	Mcl1 Noxa PPI 55.8
CN(c1ccccc1)S(=O)(=O)c1cccc(Cl)c1Cl	none (no result: Arbovirus inh, Mcl-1 Bim block)
Cc1ccc(C)c(N2CCN(c3ccncc3N)CC2)c1	none (no result: Arbovirus inh, Mcl-1 Bim block)
O=C(N/N=C/c1ccc([N+](=O)[O-])cc1)c1ccc(COc2ccccc2-c2ccccc2)cc1	none
N#C/C(=C\c1ccc([N+](=O)[O-])o1)c1nc2ccccc2[nH]1	none
Cc1ccc2c(c1)C(CCN)C(=O)N2Cc1ccccc1 (centres undefined)	none
CCOC(=O)c1cnc(-n2nc(C)cc2C)nc1Nc1ccc(C)cc1	none
Nc1c(S(=O)(=O)c2ccccc2)c2nc3ccccc3nc2n1/N=C/c1ccco1	Mcl1 Noxa PPI 73
COc1cc(/C=N/NC(=O)c2ccc(CN3c4cccc5cccc(c45)S3(=O)=O)cc2)cc(OC)c1O	Mcl1 Noxa PPI 72.1, 14-3-3 Bad PPI 91.8, Mcl1 Bid PPI 82.2
C=CCn1c(SCC(=O)Nc2cc(C)on2)nnc1C1COc2ccccc2O1 (centres undefined)	none
CSc1ncccc1C(=O)OCC(=O)NC(C)C	none
CCOc1cc(S(=O)(=O)Nc2ccc(Cl)cn2)ccc1F	none
COc1ccc(/C=C/C(=O)Nc2ccccc2C(=O)O)cc1	Arbovirus inh 50.9
C=CCn1c(SCC(=O)NNC(=O)Nc2ccc(C)cc2)nnc1-c1ccccc1	none (no result: Arbovirus inh, Mcl-1 Bim block)
COc1ccc(/C=C/C(=O)Nc2ccccc2C(=O)O)cc1OC	Arbovirus inh 57.6
COc1cccc(/C=N/N2C(=O)CSC2=S)c1O	none
O=C(Nc1ccccc1)c1cccc(=O)o1	none (no result: Arbovirus inh, Mcl-1 Bim block)
CCOC(=O)c1ccc(N/C=C/C(=O)c2ccc(OC)c(OC)c2)cc1	none
CNc1ccc(Br)cc(C(=O)/C=C/c2ccc(OC)cc2)c1=O	Mcl1 Noxa PPI 62.6
CC(Cc1ccccc1)C(=O)NCc1ccncc1 (centres undefined)	none
COc1cc(/C=N/n2cnc3c(sc4nc(C)cc(C)c43)c2=O)ccc1O	none (no result: Arbovirus inh, Mcl-1 Bim block)
C=CCc1ccccc1OCC(=O)N/N=C/c1ccc(OC(C)=O)cc1OC(C)=O	none
CCc1cc(C(=O)O)c(NC(=O)/C=C/c2ccc(OC)cc2)s1	none (no result: Arbovirus inh, Mcl-1 Bim block)
O=C(CP(=O)(c1ccccc1)c1ccccc1)Nc1nc2ccc(Cl)cc2s1	Mcl1 Bid PPI 96.9 (no result: Arbovirus inh, Mcl-1 Bim block)
COc1ccc2oc(C(=O)OCC(=O)NCCN3C(=O)CSC3=O)c(C)c2c1	none
CCN(CC)CCSc1nnc2c3cc(C)ccc3n(Cc3ccccc3)c2n1	none (no result: Arbovirus inh, Mcl-1 Bim block)
CCCC(=O)c1ccc(N2CCN(C(=O)OCC)CC2)c(F)c1	14-3-3 Bad PPI 76.8
Cc1nnc(SCC(=O)NNC(=O)C(C)C)[nH]c1=O	none
Cn1c(=O)oc2cc(S(=O)(=O)N3CCCC(C(=O)NCc4ccc5c(c4)OCO5)C3)ccc21 (centres undefined)	Mcl1 Bid PPI 52.6
CC(=O)Nc1ccc(Oc2cc(NC(C)=O)cc([N+](=O)[O-])c2)cc1	none
Cc1ccc2c(c1)C1CCCC3C1N2CC(=O)N3Cc1ccccc1 (centres undefined)	Mcl1 Noxa PPI 51, Arbovirus inh 32
CC(CCc1ccccc1)NCc1ccncc1 (centres undefined)	14-3-3 Bad PPI 90
CC(C)NC(=O)C(OC(=O)c1ccccc1)C(OC(=O)c1ccccc1)C(=O)O (centres undefined)	14-3-3 Bad PPI 70
CNCCCOc1ccc(C)cc1Br	Mcl1 Bid PPI 61.1
O=C(NCCO)c1ccc2nc(-c3ccco3)c(-c3ccco3)nc2c1	Mcl1 Noxa PPI 92.2
C/C=C(\C)CN1CCN(c2cccc(C)c2C)CC1	none
CNc1ccc(Br)cc(C(=O)/C=C/c2ccc3c(c2)OCO3)c1=O	Mcl1 Noxa PPI 67.7
CN(C[C@@H](Cc1cccc2ccccc12)N(C[C@H](Cc1ccccc1)N(CCc1ccccc1)N=O)N=O)N=O	none
CN(C)CCCN(C(=O)c1ccc(N2C(=O)CCC2=O)cc1)c1nc2c(F)cccc2s1	none
